DNA FID counter = fluorescent intercalator displacement, NS3 helicase counter-screen; DNA fluorescent intercalator displacement, fluorescence; inhibition, % at 7.9 µM; 290,000 tested, 0.17% active; AID 1845; in the data active = inhibition above about 37%;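 note: 0% = vehicle and 100% = reference compound; higher means more ethidium bromide displaced from hairpin DNA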
dFosB activator = activators of mouse delta FosB homodimer. P13346. purified delta FosB, TAMRA-CDK5 oligo fluorescence polarization; percent of positive-control signal above neutral wells. activation, % at 25 µM. 340,000 tested, 0.99% active;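 active = mean activation above about 17%, with every replicate also reaching it, limit read from the data, passing the limit was not always enough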
Target sequence (P13346 whole entry, looked up): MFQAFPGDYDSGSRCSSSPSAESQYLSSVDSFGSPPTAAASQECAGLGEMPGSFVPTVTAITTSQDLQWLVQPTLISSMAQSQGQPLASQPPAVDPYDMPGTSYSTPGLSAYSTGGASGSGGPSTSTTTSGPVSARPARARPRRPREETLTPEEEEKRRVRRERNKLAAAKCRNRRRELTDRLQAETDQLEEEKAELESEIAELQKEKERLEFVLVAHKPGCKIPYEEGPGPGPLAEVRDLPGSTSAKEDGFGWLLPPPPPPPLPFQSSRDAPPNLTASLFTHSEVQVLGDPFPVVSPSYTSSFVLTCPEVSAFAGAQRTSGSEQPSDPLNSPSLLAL
MEKK3 PB1 HTS = MEKK3-MEK5 PB1 interaction, increase or decrease | 290,000 tested, 1.4% active | AID 1529 | binding response (% of control), % at 10 µM | bead-based flow cytometry, Alexa488-MEK5 binding to MEKK3; actives lie on both sides; 0 = blocked by unlabeled MEK5, 100 = vehicle;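 active = binding response more than 3 SD above or below the average of its plate-row segment, actives on both sides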;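 note: Alexa488 bead fluorescence after subtracting the streptavidin-only scavenger bead signal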
MEKK2wt PB1 HTS = raises or lowers MEK5 binding to wildtype human MEKK2 PB1 domain; Q9Y2U5; bead flow cytometry, Alexa488-MEK5 binding to MEKK2 WT; actives lie on both sides; binding response (% of control), % at 10 µM; 290,000 tested, 1.1% active; in the data active = binding response below about 67% or above about 130%
MEKK2mut PB1 HTS = signal of MEK5 binding to mutant human MEKK2 PB1 domain; 290,000 tested, 0.35% active; AID 1530; percent response, % at 10 µM; bead flow cytometry, Alexa488-MEK5 binding to MEKK2 mutant; in the data active = percent response above about 24%, passing the limit was not always enough
Active calls of the source: *; . = not tested or not shown; [ ] = remark or other dose. A selection: hits, their analogues and other compounds. The true share with any hit is near 2.9%.

SMILES	DNA FID counter	dFosB activator	MEKK3 PB1 HTS	MEKK2wt PB1 HTS	MEKK2mut PB1 HTS
Cc1ccc(CN2CCSc3ccc(C(=O)NCCCN4CCOCC4)cc32)cc1	18.0	-15.2	107.0	125.0	9.0
Fc1ccccc1-c1csc(=Nc2cccnc2)n1CC1CCCO1 (stereo unspecified)	-14.0	-8.1	93.0	91.0	-2.0
Cc1ccc(S(=O)(=O)NCc2ccc3[nH]c(C)cc3c2)cc1	-3.0	-7.8	78.0	101.0	0.0
COc1ccccc1NS(=O)(=O)c1cc([N+](=O)[O-])ccc1N/N=C/c1c[nH]c2ccccc12	6.3	5.9	103.0	-1.0*	14.0
CCN(CC)CCCNc1nc(-c2ccccc2)nc2ccccc12	56.6*	-10.4	105.0	109.0	9.0
Cc1cc(=O)oc2cc(OC(C)C(=O)NC3CCCC3)ccc12 (stereo unspecified)	-12.4	-2.2	100.0	99.0	1.0
CN(C)c1ccc(C=c2c3ccccc3n3c2c2c([n+]3C)CCCC2)cc1	.	85.8*	.	.	.
CCN1/C(=C2\SC(=S)N(Cc3ccccc3)C2=O)Sc2ccccc21	-0.6	-8.4	103.0	103.0	8.0
CCCN1CCc2c(sc(NC(=S)NC(=O)c3ccccc3)c2C#N)C1	10.8	-5.0	95.0	0.0*	8.0
CN(C)S(=O)(=O)c1ccc2c(c1)nc(CCC(=O)NCCc1ccc(Cl)cc1)n2C	-30.8	0.3	100.0	103.0	3.0
CCOC(=O)Cc1csc(NC(=S)NC(=O)C(C)(C)C)n1	-6.7	-1.0	134.0*	107.0	1.0
N#C/C(=C\c1cn(Cc2ccccc2C#N)c2ccccc12)C(=O)NCc1cccs1	3.7	.	.	.	.
Cc1cc(NC(=O)CN2C(=O)/C(=C/c3cccc(Br)c3)SC2=S)no1	0.5	19.0*	102.0	100.0	-2.0
CN(C)c1ccc(/C=C2\CCC/C(=C\c3ccccc3)C2=O)cc1	-7.0	-6.2	121.0	15.0*	21.0
COc1ccc(Cl)cc1C(=O)Nn1c(-c2cccs2)nc2ccccc2c1=O	0.2	-2.6	104.0	104.0	0.0
N#Cc1c(N)n(-c2ccc(C(=O)O)cc2)c2nc3ccccc3nc12	-3.6	-6.2	104.0	103.0	0.0
COc1cc(C(=O)Nc2ccc(-c3nc4cc(C)ccc4o3)c(O)c2)cc(OC)c1OC	3.5	26.9*	100.0	107.0	1.0
COc1ccc(-c2nc(NCCCN(C)C)c3ccccc3n2)cc1	78.7*	-8.5	103.0	113.0	5.0
O=C(OCC(=O)N1CCOCC1)c1cccc(S(=O)(=O)N2CCCc3ccccc32)c1	-44.9	0.4	90.0	94.0	-7.0
COc1ccc(C(=O)N/N=C/c2sc(N3CCOCC3)nc2-c2ccccc2)cc1OC	-8.4	-19.7	97.0	79.0	-10.0
CC(C)(C)C(=O)C1=C(O)C(=O)N(Cc2ccccc2)C1c1ccccc1F (stereo unspecified)	-30.1	-7.2	107.0	103.0	1.0
Cc1ccc2cc(C3CC(c4cccs4)=NN3S(C)(=O)=O)c(Cl)nc2c1 (stereo unspecified)	-20.3	-10.5	97.0	-4.0*	5.0
Cc1cc(-c2ccccc2)c2c(=O)[nH][nH]c2n1	2.5	2.6	100.0	101.0	-2.0
c1ccc(-c2nc(NCCCn3ccnc3)c3ccccc3n2)cc1	66.3*	-35.5	96.0	98.0	-2.0
CCOc1ccc(NCc2cccn2-c2nnc(N3CCC(C(=O)NCCCN4CCCCC4C)CC3)s2)cc1 (stereo unspecified)	26.2	-15.4	104.0	147.0*	33.0*
SMILES	DNA FID counter	dFosB activator	MEKK3 PB1 HTS	MEKK2wt PB1 HTS	MEKK2mut PB1 HTS
COc1ccc(/C=N/NC(=O)CN(C2=NS(=O)(=O)c3ccccc32)c2ccccc2)cc1OC	-6.0	3.2	102.0	100.0	-1.0
COc1cccc(C2c3[nH]c4ccccc4c3C[C@H]3C(=O)N(c4ccccc4C(=O)NCCCN4CCOCC4)C(=O)N23)c1 (stereo partly specified)	44.7*	0.4	97.0	105.0	0.0
Cc1ccc(NC(=O)Cn2nnc(C(=O)NCc3cccs3)c2N)cc1	-5.3	14.8	95.0	92.0	-3.0
Cc1cc(=O)oc2cc(OC(C)C(=O)Nc3ccc(N4CCCCC4)cc3)ccc12 (stereo unspecified)	-29.1	3.5	98.0	-1.0*	5.0
O=C(Nc1ccc(C2=NCCN2)cc1)c1ccc(C(=O)Nc2ccc(C3=NCCN3)cc2)c(Cl)c1	36.7*	-62.0	72.0*[inhibitor]	149.0*	31.0*
CCc1ccc(CNC(=O)Cn2nc(-c3ccc(C)cc3)ccc2=O)cc1	-46.4	.	105.0	100.0	-1.0
Cc1cccc(NC(=O)CSc2nsc(SCC(=O)Nc3cccc(C)c3)c2C#N)c1	1.2	3.9	105.0	29.0*	39.0
CCC1CCCCN1CCCNC(=O)C1CCC(=O)N1Cc1ccc(C)cc1 (stereo unspecified)	5.9	16.2*	97.0	99.0	2.0
Cc1cc(/C=N/Nc2ccc([N+](=O)[O-])cn2)c(C)n1-c1ccccc1	-14.9	22.1*	110.0	110.0	6.0
Cc1cc(Nc2ccc(Cl)cc2)nc(NCc2ccccc2)n1	18.4	38.0*	110.0	159.0*	12.0
CCCCNC(=O)C1CCN(c2nc(C)cc(C)n2)CC1	-11.3	-0.2	104.0	107.0	2.0
O=C(CSc1nnc(-c2ccco2)o1)N1CCOCC1	-0.3	1.1	103.0	101.0	4.0
Oc1ccc(/C=N/Nc2ccnc3cc(Cl)ccc23)c(O)c1O	-18.8	19.3*	96.0	107.0	6.0
COc1ccc(Cl)cc1N(CC(=O)N1CCCC1)S(C)(=O)=O	-4.9	-0.8	105.0	110.0	2.0
COc1cc(/C=C(\C#N)C(=O)NCC2CCCO2)ccc1O (stereo unspecified)	-5.5	2.3	117.0	104.0	0.0
O=C(CNC(=O)c1ccccc1)N=Nc1c(O)[nH]c2ccc(Br)cc12	-8.8	45.8*	98.0	103.0	5.0
Cc1cc(N/N=C/c2ccc3c(c2)OCO3)nc2ccccc12	-8.3	60.7*	102.0	115.0	2.0
O=C(CCNC(=O)N1CC(=O)Nc2ccccc21)Nc1cccc(Cl)c1	-24.9	-6.9	97.0	100.0	0.0
COc1ccc(-c2cc(C)no2)cc1S(=O)(=O)NCC1CCN(Cc2cc(C)ccc2C)CC1	23.4	4.0	101.0	143.0*	22.0
O=C(Nc1ccc(F)cc1)Nc1ccc(NC(=O)c2ccccc2O)cc1	7.7	.	92.0	89.0	-11.0
O=C(O)CCCN=CC1=C(O)C(C(=O)c2ccccc2)CCC1=O (stereo unspecified)	-3.2	4.9	104.0	100.0	1.0
O=C(NNC(=O)c1cccnc1SCc1cccc([N+](=O)[O-])c1)c1ccccn1	-4.3	-9.2	134.0*	106.0	-1.0

Assay outcomes: PubChem, several laboratories
